ATXN viability: reduces viability in counter-screen for ATXN expression inhibitors. S2 cells (HEK-293 line with an ATXN2-luciferase reporter) viability, CellTiter-Fluor protease fluorescence, 24 h. Potency, µM (titrated, usually from 56.7 µM), usual class: cytotoxic. hit rate 0.49% among 400,000; also: potency is read from the fitted curve at half-maximal effect; nearly all actives have a fitted effect of over 40% in size
USP1 inh: blocks the human USP1/UAF1 deubiquitinase complex; O94782; recombinant USP1/UAF1, Ub-Rhodamine cleavage fluorescence; Potency, µM (series often up to 57.1 µM), for inactives: top-dose activity change, negative = inhibition, most hits filed as inhibitors; hit rate 0.23% among 390,000; also: potency is read from the fitted curve at half-maximal effect; % is scaled to controls: 0 for no effect and ±100 for the full control effect; nearly all actives have a fitted effect of over 60% in size
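1 nM enzyme complex + cpd, 15 min RT; start with Ub-Rho 150nM final; kinetic fluorescence ex 480/em 540, 6 reads q60 s. Buffer 50mM HEPES pH 7.8, 0.5mM EDTA, 0.1 mg/ml BSA, 1mM TCEP, 0.01% Tween-20.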
USP2a inh: USP2a (human) protease inhibition. O75604. USP2 core, Ub-CHOP2 coupled fluorogenic reporter, 485/531. Potency, µM (titrated, usually from 38.3 µM), for the others: at the top dose activity change, negative = inhibition, hits mostly inhibitors. hit rate 0.01% among 330,000. AID 463254;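 also: potency is read from the fitted curve at half-maximal effect; plate controls were DMSO wells for no effect and full inhibition by NEM control for full effect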
Target sequence (O75604 whole entry, looked up): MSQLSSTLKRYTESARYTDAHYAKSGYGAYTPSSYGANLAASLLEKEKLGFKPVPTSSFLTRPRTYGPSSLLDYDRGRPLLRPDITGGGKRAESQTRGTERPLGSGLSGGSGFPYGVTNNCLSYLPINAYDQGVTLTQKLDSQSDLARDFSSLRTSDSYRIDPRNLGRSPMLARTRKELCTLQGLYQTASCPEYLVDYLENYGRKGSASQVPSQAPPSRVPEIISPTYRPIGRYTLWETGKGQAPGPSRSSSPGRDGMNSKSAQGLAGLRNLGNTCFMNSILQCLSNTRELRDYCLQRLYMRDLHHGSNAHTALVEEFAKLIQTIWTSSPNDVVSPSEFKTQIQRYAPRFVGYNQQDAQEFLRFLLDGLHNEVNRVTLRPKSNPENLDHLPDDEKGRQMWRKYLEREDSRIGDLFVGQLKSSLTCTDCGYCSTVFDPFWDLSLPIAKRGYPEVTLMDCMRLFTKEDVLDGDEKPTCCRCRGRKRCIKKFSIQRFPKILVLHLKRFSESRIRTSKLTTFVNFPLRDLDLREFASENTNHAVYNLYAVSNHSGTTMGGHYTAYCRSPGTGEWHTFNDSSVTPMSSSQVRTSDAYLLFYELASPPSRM
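USP2 core (10nM final) preincubated 30min RT with compound in 20mM Tris-HCl pH 8.0, 2mM CaCl2, 2mM beta-mercaptoethanol, 0.05% CHAPS; 25nM Ub-CHOP2 plus 25nM reporter substrate added, fluorescence (Ex485/Em531) read after 60min.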
ATXN2 expr inh: inhibitors of ATXN2 expression; hit rate 0.72% among 360,000; Potency, µM (titrated, usually from 57 µM), for inactives: at the top dose activity change, negative = inhibition, hits mostly inhibitors; HEK-293 ATXN2-luciferase reporter, luminescence, 24 h; also: potency is read from the fitted curve at half-maximal effect; % is scaled to controls: 0 for no effect and ±100 for the full control effect; nearly all actives have a fitted effect of over 55% in size
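ATXN2-luciferase reporter cells (luciferase flanked by upstream and downstream ATXN2 gene portions) were treated 24 h at 37 °C with compounds at up to 57 uM. SteadyGlo luminescence gave expression; GF-AFC fluorescence gave viability.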
IL1B secr inh: inflammasome signaling inhibition, IL-1 beta readout; THP-1 LPS/ATP IL-1B secretion, AlphaLISA, 16 h; active compounds read low; activity change, % at 57.5 µM; hit rate 4.7% among 360,000; in the data active = activity change below about -50%; inconclusive = mostly about -30% to -49%; also: % is scaled to controls: 0 for no effect and ±100 for the full control effect
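THP-1 cells pretreated 1 hr with compounds (up to 57.5 uM final), then stimulated with LPS (250 ng/mL final) plus ATP (1.25 mM final); secreted IL-1B measured by AlphaLISA after 16 hr, decreased signal indicating inhibition.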
* hit, by the source's call; i = inactive; u = inconclusive; x = not tested or not shown; [ ] = dose if it differs, or a comment. This is a sample that favours compounds with a hit; in the whole collection about 4.8% have one here. Unless noted, calls follow the shape of the dose curve; as a rule, active = well fitted curve in the direction sought with a large enough effect; inconclusive = small, poorly fitted or top-dose-only effect, or another doubt; inactive = no such curve, though single readings can be large; an effect the other way counts as inactive or inconclusive.

SMILES	ATXN viability	USP1 inh	USP2a inh	ATXN2 expr inh	IL1B secr inh
COc1cc(CN2CCCC(n3cc(C(=O)N4CCCCC4)nn3)C2)cc2c1OCO2 (centres undefined)	i	x	x	x	x
Cc1ccc(N2CCN(S(=O)(=O)c3c(C)[nH]c(=O)[nH]c3=O)CC2C)cc1 (centres undefined)	i	-12.9%	x	2.9%	x
O=C(Nc1ccc(N2CCN(C(=O)c3ccc(Cl)cc3)CC2)cc1)c1ccc([N+](=O)[O-])o1	u	-10.7%	0.0%	-8.3%[11.3 µM]	-106.7*
O=C(NCc1ccncc1)[C@@H]1CCCN1C(=O)[C@@H]1CCCN1C(=O)c1cccc2ccccc12	u	x	x	-8.8%	-102.7*
CCc1nnc(NC(=O)c2sc3nc4c(cc3c2N)CCCCCC4)s1	x	-19.8%	-0.3%	12.7%	-72.0*
COC(=O)CSCc1nc(-c2ccc(C(=O)OC)cc2)oc1C	i	-20.7%	x	4.47µM*	x
O=C(O)c1ccc(C=C(c2nc3ccccc3s2)c2nc3ccccc3s2)cc1	x	u	3.6%	x	-108.4*
COc1ccc(S(=O)(=O)Nc2ncccn2)cc1	i	-13.4%	1.3%	-1.6%	-7.3
CCCc1c(-c2ccc(Cl)cc2)ncn1Cc1ccccc1OC	x	x	x	u	-1.5
Cc1ccc(C)c(OCCC(=O)OCC(=O)N2CCN(S(=O)(=O)c3ccc(Cl)cc3)CC2)c1	u	-1.7%	-0.4%	u	-14.9
CSC1=NC(C)(C)C=C(/C=C/c2ccc(Cl)cc2Cl)N1	u	-10.9%	1.1%	-30.1%	-104.9*
COc1ccc(-n2cc(CNC3CCN(C)CC3)c(-c3cccc(F)c3)n2)cc1	i	-15.6%	1.2%	u	-62.8*
CC(=O)Oc1c(I)cc(I)cc1C(=O)Nc1ccc(Cl)cc1	u	-25.1%	2.6%	u	-86.6*
CCc1c(O)cc(O)c(C(=O)c2ccc(OCCN3CCOCC3)c(OC)c2)c1CC(=O)N(CCOC)CCOC	x	x	x	1.09µM*	x
Cc1ccc(C(=O)NC(=C(Cl)Cl)S(=O)(=O)c2ccc(Cl)cc2)cc1	u	-2.3%	1.8%	u	-64.0*
CCN1CCN(C2=C(NS(=O)(=O)c3ccc(NC(C)=O)cc3)C(=O)c3ccccc3C2=O)CC1	u	-26.4%	-1.3%	x	42.8
COc1ccc(C(=O)C(CN2CCOCC2)c2ccccc2)cc1F (centres undefined)	u	-19.7%	-2.5%	u	-101.2*
CC1(C)CC(NC(=O)c2ccc(Br)o2)CC(C)(C)N1	i	-1.1%	1.4%	-11.5%	9.0
COc1cc2c(cc1OC)CN(c1ccc(C(F)(F)F)cn1)CC2	i	-26.4%	3.9%	9.4%	-90.0*
CCCCN(C(=O)c1cc(S(=O)(=O)N2CCCCCC2)ccc1OC)c1ccccc1	u	-24.4%	-1.3%	-30.5%	-81.0*
COc1cccc(/C=C/c2nc(S(=O)(=O)c3ccccc3)c(N(C)C)o2)c1	i	-12.7%	0.2%	19.0%	u
Cc1cnc(NC(=O)CN2CCN(c3ccccn3)CC2)s1	u	-13.7%	0.9%	8.91µM*	u
CC(C)N1CCC1(C)C(=O)Nc1nc2ccccc2[nH]1 (centres undefined)	i	x	x	18.6%	10.9
O=C(/C=C/[C@H]1O[C@@H](n2ccc(=O)[nH]c2=O)[C@H](O)[C@@H]1O)NCc1cccc2ccccc12	i	x	x	11.8%	-5.9
Cn1c(SCC2CCCO2)nnc1C1CCN(Cc2ccccc2O)CC1 (centres undefined)	i	x	x	x	x
SMILES	ATXN viability	USP1 inh	USP2a inh	ATXN2 expr inh	IL1B secr inh
Cc1cccc(OCCSc2nnc(-c3cccs3)o2)c1	i	-19.0%	x	-1.3%	x
O=C(c1cccs1)N1CCN(Cc2cccc([N+](=O)[O-])c2)CC1	i	-5.0%	3.2%	-16.1%	-53.0*
COc1cc(C(=O)OCC(=O)N2CCC(Cc3ccccc3)CC2)cc(OC)c1OC	u	-19.5%	-0.7%	-4.7%	-14.8
C=CCNc1ncnc2c1ncn2[C@H]1CN(Cc2ccc(F)cc2)C[C@@H](CO)O1	i	x	x	3.0%	18.8
COc1ccc(CCNC(=O)CCCCn2c(=O)c3ccccc3n(Cc3ccc(Cl)cc3)c2=O)cc1OC	u	-10.4%	x	-38.0%	x
Cc1cc(=O)oc2c(C(=O)/C=C\c3cccs3)c(O)ccc12	i	-7.1%	0.4%	-1.7%	-98.9*
CC(=S)/C=C1\Sc2ccccc2N1C	i	u	0.6%	6.6%	-60.6*
COc1ccc(CNC(=O)c2csc(Cc3ccc(Cl)cc3)n2)cc1	i	-8.1%	-1.6%	5.9%	-55.1*
O=C(COc1cccc(Cl)c1)N1CCC(c2nc3ccccc3o2)CC1	x	-21.3%	x	x	x
Cc1cc2nc(CCN(Cc3cccnc3)C(=S)Nc3ccc(F)cc3)[nH]c2cc1C	u	-11.3%	1.3%	-11.7%	u
O=C(N/N=C/c1cccc2ccccc12)c1cccc(F)c1	i	u	-7.7%	30.3%	-63.1*
O=C1C(Cl)=C(NCc2cccnc2)C(=O)c2ccccc21	u	u	1.2%	u	-101.2*
CCCc1c(-c2ccc(F)cc2)ncn1CCc1ccccc1OC	u	x	x	u	-5.8
CCOC(=O)c1c(-c2ccccc2)csc1NC(=O)c1cc(-c2cccc(OC)c2)on1	i	2.4%	x	10.5%	x
Brc1cccc(-c2nnc(SCc3nc4ccccc4[nH]3)o2)c1	i	-16.1%	-6.2%	-2.9%	-55.5*
Cc1ccc(OCC(=O)Nc2cccc(S(=O)(=O)N3CCCCC3)c2)c([N+](=O)[O-])n1	i	-15.9%	5.5%	-5.6%	25.7
COc1ccc2nc(-c3ccccc3)[nH]c(=O)c2c1	i	-4.5%	x	7.7%	-10.4
CCCCCCCCN1C(=O)[C@H](CC(=O)N2CCN(C(=O)c3ccco3)CC2)C[C@@]2(C(=O)OC)CC(C)(C)CC=C12	x	x	x	x	-50.9*
O=C1NC[C@H](Cc2ccc(O)cc2)N(C[C@@H]2CCCN2C[C@H](Cc2ccccc2)N2C[C@H](Cc3ccc(O)cc3)N(CCc3ccccc3)C(=O)C2=O)C1=O	i	x	x	0.4%	u
Cc1ccc2[nH]c(O)c(N=Nc3nc4ccccc4s3)c2c1	12.6µM*	-5.9%	-7.4%	u	17.9
Cc1ccccc1OCCCCCNCCO	i	-15.7%	2.1%	-5.0%	0.9
O=C(OCC(=O)N1CCCC1=O)c1nc(Cl)c(Cl)c(Cl)c1Cl	31.6µM*	-24.2%	4.5%	u	-95.0*
CC(NC(=O)C1CCN(C(=O)c2ccc(F)cc2)CC1)c1ccc(-n2ccnc2)cc1 (centres undefined)	i	-9.0%	-6.1%	-3.6%	-7.0

Screening data (PubChem)
